# In all, about 48,000 compounds went through this assay and about 13,000 (27%) showed an effect of 50% or more. The list shows a part of the results.
# System: Wolbachia pipientis
# Experiment: Anti-Wolbachia Cell-Based Screen
# Type: functional
# Design: scale not given: in the data most compounds retested in dose-response had high values
# Details: 5 µM
row,Structure (SMILES),Percent Effect
1,CC(=O)N1CCN(C(=O)c2cnc(OC(C)C)c(Cl)c2)CC1,-40.95%
2,CN(CCNC(=O)Nc1ccncc1)C1CCCCC1,-10.45%
3,CCc1ccc(C(=O)O)cc1S(=O)(=O)N(C)c1cccc(C#N)c1,-20.44%
4,CCC1=N[C@@]2(CC[C@@H]3CN(Cc4ccccc4F)C[C@@H]32)C(=O)N1CC.O=C(O)C(F)(F)F,-10.67%
5,CN(C)Cc1ccc(C(N)=O)cc1NC(=O)c1cccc(C#N)c1,-8.387%
6,CCC1CN(CCNC(C)=O)CCN1CCOC (stereo not drawn),1.458%
7,CC(C)CCNC(=O)c1cccnc1Oc1cccnc1,3.255%
8,O=C(O)C(F)(F)F.O=C([C@H]1COC[C@H]2CN(C3CCOCC3)C[C@H]21)N1CCCO1,2.638%
9,Cc1nccc(NCc2cc3n(n2)CCCN(C(=O)C2CCC2)C3)n1,100.1%
10,CCn1cc(CN(C)C(=O)C(c2ccccc2C)N(C)C)cn1 (stereo not drawn),1.037%
11,CC(C)N(Cc1cccnc1)C(=O)CSc1ccc(C#N)cc1,-11.42%
12,Cc1cc(O)nc(C2CCN(C(=O)CO)CC2)n1,98.46%
13,COCCCN1C(=O)CC[C@H]2CN(Cc3ccc4occc4c3)CC[C@H]21,-8.694%
14,Cc1oc(-c2ccco2)nc1CN1CCc2cncnc2C1,88.65%
15,CCN(CC1CCCO1)C(=O)Nc1cccc(N2CCOCC2)c1 (stereo not drawn),-20.72%
16,CN(C)S(=O)(=O)Nc1ccc(Oc2ccc3c(c2)OCO3)cc1,102.4%
17,CS(=O)(=O)N[C@@H]1CCN(Cc2ccncc2)[C@H]1Cc1cccnc1,-7.843%
18,CC(C#N)CN(C)C(=O)CCNC(=O)C(C)(C)C (stereo not drawn),107.7%
19,CO[C@H]1CCN(S(=O)(=O)c2cn(C)cn2)[C@H]1Cc1ccccc1.O=C(O)C(F)(F)F,1.513%
20,COc1cc(OC)nc(N2CCC3(CC2)OCCCC3O)n1 (stereo not drawn),-8.22%
21,CC(C)N1CC[C@@H]2[C@H](COCC3CC3)CN(C)C(=O)[C@@H]2CC1.O=C(O)C(F)(F)F,-0.4638%
22,N#Cc1ccc(CN(CC(N)=O)C2CCCC2)c(Br)c1,-1.736%
23,O=C(NCCOCCO)[C@@]12CNC[C@@H]1CN(C1CCCC1)C2,-7.865%
24,CCN1CCCC(c2c(-c3ccccc3)ncn2Cc2cccnc2)C1 (stereo not drawn),-13.51%

row,Structure (SMILES),Percent Effect
1,CC1=N[C@@]2(CC[C@@H]3CN(CC4CC4)C[C@@H]32)C(=O)N1CC1CC1.O=C(O)C(F)(F)F,106.2%
2,CC(C)N1CC2(CCCN(c3ncc(Cl)cc3F)C2)CCC1=O (stereo not drawn),-5.351%
3,CC(=O)N(Cc1noc(C2CC2)n1)C1CCN(Cc2ccccn2)C1 (stereo not drawn),122.2%
4,COc1cccc(-c2n[nH]cc2CNCC2CCS(=O)(=O)C2)c1 (stereo not drawn),9.215%
5,O=C(NC1CC1)C1CCN(c2nc3nc[nH]c(=O)c3s2)CC1,99.33%
6,CCc1ccccc1OCCN1C[C@@H](NS(C)(=O)=O)[C@H](C(C)C)C1,0.8676%
7,Cl.Cl.OC(CN1CCN(Cc2ccc(F)cc2)CC1)C1CC1 (stereo not drawn),-6.832%
8,O=C1CCC[C@]2(CN(S(=O)(=O)N3CCCCC3)C[C@H]2c2cccnc2)N1,175%
9,O=C(NCc1ccc2c(c1)OCO2)[C@@H]1C=CCN1c1ncccn1,142.5%
10,CC1=NOC(C(=O)N2CCC(O)(c3ccc4nc(C)ccc4c3)CC2)C1 (stereo not drawn),-15.54%
11,C[C@@H]1CN(CCC(=O)N(C)Cc2ccccc2)C[C@@]1(O)C1CCC1,-9.793%
12,c1cncc(-n2cnnc2CC2CCNCC2)c1,-4.344%
13,O=C(Cc1ccccc1)N1CC[C@@H]2CNS(=O)(=O)[C@@H]2CC1,-4.028%
14,CSc1nccc(N2CCCC(c3nccn3C(C)C)C2)n1 (stereo not drawn),6.418%
15,O=C(O)C(F)(F)F.O=C([C@H]1COC[C@H]2CN(C3CCCC3)C[C@H]21)N1CCCCO1,-5.445%
16,CCc1noc(CC)c1CC(=O)N1CCN(C(=O)C2CCCC2)CC1,-21.61%
17,Cc1ccc(NC(=O)c2n[nH]c(-n3cnnc3)n2)cc1C,9.368%
18,COc1cccc(-c2cc(NCCO)nc3[nH]ccc23)n1,17.98%
19,Cc1nc(O)c2nnn(C[C@H]3CCCN3C(=O)C3CCCC3)c2n1,86.1%
20,CN(C)c1cccc(C(=O)Nc2cnn(Cc3ccccn3)c2)c1,-6.173%
21,CCC(NC(=O)c1cccc2cc[nH]c12)C(=O)N1CCOCC1 (stereo not drawn),1.714%
22,CCCc1cc(=O)[nH]c(-c2cccc(CN3CCN4CCCC4C3)c2)n1 (stereo not drawn),-7.506%
23,COc1nc2c(cc1C(=O)NCc1noc(-c3ccco3)n1)CCC2,-22.9%
24,COC(=O)C(O)C1CCN(CCc2ccc(C)cc2)CC1 (stereo not drawn),-9.232%

row,Structure (SMILES),Percent Effect
1,O=C(NCCN1CCC(c2cccs2)CC1)c1ccc(F)cc1Cl,122.6%
2,CNS(=O)(=O)c1ccc(CNC(=O)c2cccc(C)n2)cc1,84.72%
3,Cc1cc(C)c2cc(CNCc3ccco3)c3nn(C)c(=O)n3c2c1,111.5%
4,CN1C[C@H]2CCN(C(=O)NC3CCCC3)CC[C@H]2S1(=O)=O,24.31%
5,COc1ccc2c(c1)OCC(CNC(=O)c1ccncc1)C2 (stereo not drawn),2.151%
6,CN1CCOC(CNCc2coc(-c3cccc(F)c3)n2)C1 (stereo not drawn),69.38%
7,CCCc1n[nH]cc1C(=O)N1CCC(c2nccn2CCOC)CC1,-3.808%
8,Cc1cc(N2CCN(C(=O)CCc3scnc3C)CC2)nc(N)n1,8.877%
9,CCN1CC[C@]2(CN(C(=O)[C@H]3CCCO3)C[C@H]2c2ccccc2)C1=O,-5.714%
10,COC(=O)N1CCC(Nc2cccc(F)c2C#N)CC1,6.326%
11,O=S(=O)(NCCc1nc(-c2cccnc2)n[nH]1)NCc1ccccc1,-41.46%
12,CCn1cnnc1CNC(=O)NCC(c1cccs1)N1CCCC1 (stereo not drawn),-4.375%
13,CNC(=O)[C@@H]1CCO[C@@H]2CCN(C3CCOCC3)C[C@@H]21.O=C(O)C(F)(F)F,-5.14%
14,Cc1ccc(N2CC3(CCN(C(=O)c4ccoc4)C3)C2)nn1,11.71%
15,O=C(CCc1ccc(F)cc1)NS(=O)(=O)c1ccc2c(c1)OCCCO2,20.72%
16,CCNc1cc2c(nn1)CCN(C(=O)CCc1c(C)noc1C)C2,85.75%
17,O=C(O)[C@H]1CCCN1CCOc1cccc(Cl)c1,-3.257%
18,CS(=O)(=O)N1C[C@@H]2COC[C@@H](CC(=O)N3CCCO3)[C@@H]2C1,-9.708%
19,Fc1ccc2c(c1)C(NCc1nnc3n1CCCCC3)CCCO2 (stereo not drawn),-5.807%
20,CC(=O)N1CCn2c(-c3ccccc3)cnc2C12CCNCC2.O=C(O)C(F)(F)F.O=C(O)C(F)(F)F,-11.86%
21,CN(CCOc1cccc(CN)c1)C1CCOCC1,3.585%
22,Cn1nc(CN2CCCCC2)c2c1CN(C(=O)Nc1cccc(F)c1)C2,-11.17%
23,OC1(CN2CCCCC2)CCN(c2cccc(C(F)(F)F)n2)C1 (stereo not drawn),110.2%
24,CS(=O)(=O)N1CCO[C@@H]2CN(C(=O)N3CCCC3)CC[C@@H]2C1,106.3%

row,Structure (SMILES),Percent Effect
1,O=S(=O)(c1ccc(F)c(F)c1)n1cc(Cl)cn1,96.85%
2,Cc1nccn1CCCC(=O)N1CCC(N(C)c2cccnn2)CC1,114.4%
3,CCNC(=O)c1ccc(CNCc2c(C)nn(C)c2N(C)C)cc1,0.7448%
4,Cc1nnc(CN(C)C(=O)C(CC(C)C)N2CCCCC2=O)n1C (stereo not drawn),-1.247%
5,CCc1nc(C2CCCN(C(=O)NC(C)C)C2)no1 (stereo not drawn),123.4%
6,O=C(C1SCCc2sccc21)N1CCN(CCO)CC1 (stereo not drawn),1.361%
7,CC(NCCN1CCN(C(=O)C2CCCC2)CC1)c1ccccn1 (stereo not drawn),4.295%
8,CC(C(=O)NC(C)(C)C)S(=O)(=O)Cc1noc(C(C)(C)C)n1 (stereo not drawn),3.309%
9,CC(NC(=O)c1ccnn1C)c1ccc(OCC2CC2)c(F)c1 (stereo not drawn),28.88%
10,CCc1cnccc1C(=O)NC1CCN(C(=O)C2CCCCC2)CC1,87.11%
11,Cc1nn(-c2ccccc2)c(C)c1CNC(=O)NC1CC(=O)N(C)C1 (stereo not drawn),1.592%
12,O=C(C1CCC1)N1C(CN2CCOCC2)[C@]2(O)CC[C@H]1CC2 (stereo partly drawn),92.68%
13,COCCSCC(=O)NC1(c2cccc(Br)c2)CC1,-2.226%
14,CN(Cc1nccs1)C1CCN(c2ncccn2)CC1,-5.116%
15,CCc1c(NCc2ccc(F)cc2)cnn1CC(C)C,0.9512%
16,O=C(O)C(F)(F)F.O=C(O)C(F)(F)F.c1cncc(-c2ncnc3c2CCN(Cc2ccsc2)CC3)c1,91.57%
17,Cc1cnc(N2CCC3(CC2)CC(N(C)Cc2ccncc2)C3)nc1.O=C(O)C(F)(F)F.O=C(O)C(F)(F)F,-8.3%
18,COc1ncc(CN(CCN(C)C)Cc2ccc(C)s2)cn1,7.179%
19,CC(C)CN1C(=O)CO[C@@H]2CN(C(=O)C3CCOCC3)C[C@H]21,-22.5%
20,CC(Cc1ccco1)NC(=O)NCc1ncnn1C (stereo not drawn),9.946%
21,Cc1nc(C)c(C(=O)N2Cc3ccccc3OCC2Cn2ccnc2)s1 (stereo not drawn),70.21%

# Source: ChEMBL document CHEMBL3988442, “University of Dundee, Small-Polar-MMV Screening Library” (2021)
